Data taken from PubChem BioAssay AID651718 (The Scripps Research Institute Molecular Screening Center, 2012).
The whole screen tested about 360,000 compounds, of which about 2,700 (0.75%) were called active. The sample holds actives, similar compounds and a random draw of the others, so the mix is not that of the screen. Cut-off read from the data, not from the text of the source: active = inhibition above about 4.5%; inactive = the rest.

test system: Methionine sulfoxide reductase A (Bos taurus); assay: inhibition of methionine sulfoxide reductase A – biochemical, absorbance, bovine, HTS, primary screen (AID 651718); conditions: purified bovine MsrA, absorbance read-out; at 15.5 µM; active compounds read high;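 note: 0% = vehicle wells with enzyme and 100% = reference inhibitor wells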

`O=C(CCNC(=O)c1ccccc1)NN=Cc1ccc(Br)o1` was tested. Which inhibition did it give?
The inhibition was 0.9% (inactive).

How did the inhibition turn out when `Cc1cc(OC(=O)NCCc2ccc(F)cc2)ccc1F` was run?
Its inhibition is 0.24% (inactive).

`Cc1cc2c(cc1C)NC1(C[C@H]3CCC(=O)N4CC[C@@H](C1)[C@@H]34)C(=NC(C)(C)CC(C)(C)C)N2` (stereo not given in full) was tested. Which inhibition did it give?
Its inhibition is 0.45% (inactive).

`CCOC(=O)C(C)n1cnc2scc(-c3ccc(C)c(C)c3)c2c1=O` (stereo not given) was tested. Which inhibition did it give?
Its inhibition is 8.45% (active).

For `O=C(NNC(=S)NC(=O)c1cn(-c2ccccc2)nc1-c1ccccc1)c1ccncc1`, which inhibition is on record?
The inhibition was 2.54% (inactive).

How did the inhibition turn out when `COc1ccc(-n2nnnc2SCC(=O)c2ccc(OC)c(OC)c2)cc1` was run?
Its inhibition is 1.76% (inactive).

With `COc1ccc(C2C(C(C)=O)=C(O)C(=O)N2CCc2c[nH]c3ccccc23)cc1` (stereo not given) as the molecule, how does the inhibition read?
The inhibition was 2.78% (inactive).

With `COC(=O)Nc1nc2ccc(C(=O)C3CC3)cc2[nH]1` as the molecule, how does the inhibition read?
Its inhibition is 1.54% (inactive).

With `O=C(N/N=C\c1ccc(-c2ccc(Cl)c(Cl)c2)o1)C(=O)N1CCCC1` as the molecule, how does the inhibition read?
Its inhibition is -0.58% (inactive).

For `CN1C(=O)C(Br)(Br)CC1c1cccnc1` (stereo not given), which inhibition is on record?
Its inhibition is 1.57% (inactive).

With `CCOC(=O)N1CCN(C(=O)CSc2nc(C)nc3c2c(=O)n(C)c(=O)n3C)CC1` as the molecule, how does the inhibition read?
Its inhibition is -1.46% (inactive).

Which inhibition does the source give for `O=C(Oc1c(-c2ccco2)oc2ccccc2c1=O)c1cccnc1` here?
The inhibition was 5.77% (active).

For `COC(=O)/C(C#N)=C/c1occc1C`, which inhibition is on record?
The inhibition was 5.68% (active).

For `O=C(/C=C/Sc1ncn[nH]1)c1ccc(Cl)cc1`, which inhibition is on record?
Its inhibition is 5.19% (active).

How did the inhibition turn out when `OC(c1ccccc1)(c1ccccc1)C1CCN(CCCOc2ccc(-c3ccsc3)cc2)CC1` was run?
Its inhibition is 0.25% (inactive).

Which inhibition does the source give for `CC(C)=C1SC(N2CCN(c3ccc(C)c(Cl)c3)CC2)=NC1=O` here?
Its inhibition is -1.4% (inactive).

How did the inhibition turn out when `Cc1c(-c2ccccc2)cn2c1-c1ccc(C)n1CC2` was run?
Its inhibition is 2.59% (inactive).

Which inhibition does the source give for `O=C(CNC(=O)c1cccnc1)N/N=C/c1cc(Br)c(O)c(Br)c1` here?
Its inhibition is 8.83% (active).

`CC1(C)C/C(=N/Nc2ccc([N+](=O)[O-])cc2[N+](=O)[O-])C(C)(C)O1` was tested. Which inhibition did it give?
Its inhibition is -0.53% (inactive).

For `COc1ccc(NC(=O)N(C)C[C@@H]2OCCCC[C@@H](C)Oc3ccc(NC(=O)NC4CCCCC4)cc3C(=O)N([C@H](C)CO)C[C@@H]2C)cc1`, which inhibition is on record?
The inhibition was -0.24% (inactive).

`COC(=O)c1sccc1N/N=C(\C)c1ccc(F)c(Cl)c1` was tested. Which inhibition did it give?
Its inhibition is -0.14% (inactive).

`O=C(Cc1ccccc1)Nc1cccc(C(=O)N/N=C/c2ccco2)c1` was tested. Which inhibition did it give?
Its inhibition is 2.33% (inactive).

For `CCc1nnc(NC(=O)[C@@H](NC(=O)c2cccc(C)c2)C(C)C)s1`, which inhibition is on record?
The inhibition was 0.82% (inactive).

How did the inhibition turn out when `O=C(O)C(CCc1ccccn1)c1ccccc1` (stereo not given) was run?
The inhibition was -0.84% (inactive).

For `COc1ccccc1-c1cnn2c(N3CCOCC3)cc(C)nc12`, which inhibition is on record?
Its inhibition is 1.96% (inactive).

With `Cc1ccc(Cl)cc1-c1ccc(/C=N/n2cnnc2)o1` as the molecule, how does the inhibition read?
Its inhibition is 4.94% (active).

For `O=C(c1ccc(Cn2cc([N+](=O)[O-])cn2)o1)N1CCCC1`, which inhibition is on record?
Its inhibition is 0.09% (inactive).

For `CC(C(=O)Nc1ccccc1-c1ccccc1)N1CCOCC1` (stereo not given), which inhibition is on record?
The inhibition was 0.29% (inactive).

With `Cn1nc(C(F)(F)F)c2cc(C(=O)N3CCOCC3)sc21` as the molecule, how does the inhibition read?
Its inhibition is -0.18% (inactive).

Which inhibition does the source give for `COc1ccc(/C=C(\NC(=O)c2ccccc2)C(=O)NCCN2CCOCC2)cc1OC` here?
Its inhibition is 2.05% (inactive).

`Cc1ccc(N2CCN(C3=NC(=O)/C(=C\c4cccs4)S3)CC2)cc1` was tested. Which inhibition did it give?
Its inhibition is 5.14% (active).

For `CC1=NNC(=O)C1CCC(=O)N/N=C\c1ccc(Cl)c(Cl)c1` (stereo not given), which inhibition is on record?
The inhibition was 0.26% (inactive).

Which inhibition does the source give for `COc1ccccc1CCn1cnc(-c2ccccc2)c1C(C)C` here?
Its inhibition is 0% (inactive).

How did the inhibition turn out when `CCOC(=O)Cn1c2c(n(-c3ccc(F)cc3)c1=O)C=C(c1ccccc1)[C@@H](C)C(C(=O)N(C)C1CCCCC1)=C2` was run?
Its inhibition is -0.4% (inactive).

For `Cc1cccc(-n2c(O)c(C=Nc3ccccc3N)c(=O)[nH]c2=O)c1`, which inhibition is on record?
Its inhibition is 5.11% (active).

With `O=C1N=C(N2CCOCC2)S/C1=C\C=C/c1ccccc1` as the molecule, how does the inhibition read?
Its inhibition is 3.23% (inactive).

How did the inhibition turn out when `C=CCOc1ccc(C2/C(=C(\O)c3c(C)[nH]c(C(=O)OC)c3C)C(=O)C(=O)N2CCN(C)C)cc1` (stereo not given) was run?
Its inhibition is 1.79% (inactive).

`Cc1cccc(CN2CCN(C3CN(Cc4cn(Cc5cc(C)cc(C)c5)nn4)S(=O)(=O)C3)CC2)c1` (stereo not given) was tested. Which inhibition did it give?
The inhibition was -0.09% (inactive).

How did the inhibition turn out when `CC(=O)C1=C(C)N(Cc2ccc(Cl)cc2)C(=S)NC1c1ccc(F)cc1` (stereo not given) was run?
Its inhibition is 0.08% (inactive).

For `NS(=O)(=O)c1ccc2nc(NC(=O)CS(=O)(=O)c3ccc(F)cc3)sc2c1`, which inhibition is on record?
Its inhibition is 0.94% (inactive).

With `NC(=O)C1(Nc2ccc([N+](=O)[O-])cc2)CCCC1` as the molecule, how does the inhibition read?
The inhibition was 1.4% (inactive).

How did the inhibition turn out when `Cn1c(=NC(=O)c2ccco2)sc2cccc(F)c21` was run?
Its inhibition is 4.22% (inactive).

Which inhibition does the source give for `COC(=O)C1=C(C)N(Cc2ccccc2C(F)(F)F)C(=NCc2ccc(C(F)(F)F)cc2)NC1c1ccc(F)cc1` (stereo not given) here?
The inhibition was -2.62% (inactive).

How did the inhibition turn out when `Cc1ccc(S(=O)(=O)N(C)c2ccc(OCC(=O)NC3=NCCS3)cc2)cc1` was run?
Its inhibition is -0.97% (inactive).

Which inhibition does the source give for `COCCNC(=S)N(CCc1c(C)[nH]c2ccc(C)cc12)Cc1cccnc1` here?
Its inhibition is -1.51% (inactive).

With `NC(=S)N/N=C/c1ccc([N+](=O)[O-])cc1` as the molecule, how does the inhibition read?
The inhibition was 5.41% (active).

For `COc1ccc(/C=C/C(=O)NC(=S)N2CCCC(C(N)=O)C2)cc1` (stereo not given), which inhibition is on record?
The inhibition was 5.75% (active).

How did the inhibition turn out when `O=C(Nc1ccccc1N1CCOCC1)c1ccncc1` was run?
Its inhibition is 1.2% (inactive).

With `O=C(CNC(=O)c1cccs1)N/N=C/c1cccc(Br)c1` as the molecule, how does the inhibition read?
The inhibition was 0.52% (inactive).

For `CN(CCO)c1ccc(/C=N/Nc2nncc3ccccc23)cc1`, which inhibition is on record?
Its inhibition is 2.64% (inactive).

For `COc1cccc2[nH]c(C(=O)NCCc3ccccc3)cc12`, which inhibition is on record?
Its inhibition is -0.25% (inactive).

Which inhibition does the source give for `CCCCCCc1cc2cc(-c3nnc(-c4cccc(OC)c4)o3)c(=O)oc2cc1O` here?
Its inhibition is -0.59% (inactive).

How did the inhibition turn out when `CC(=O)c1ccc(N2CCN(CC(=O)Nc3ccccc3N3CCOCC3)CC2)cc1` was run?
The inhibition was 4.88% (active).

With `CCc1nnc(NS(=O)(=O)c2ccc(NC(=S)NC(=O)/C=C/c3cccs3)cc2)s1` as the molecule, how does the inhibition read?
Its inhibition is 4.76% (active).

How did the inhibition turn out when `Cc1ccc(S(=O)(=O)NCCC(c2ccccc2)c2ccccc2)cc1C(=O)O` was run?
The inhibition was 0% (inactive).

With `COC(=O)[C@]12C[C@H](CC(=O)NCc3cccc(C(F)(F)F)c3)C(=O)N(Cc3ccc4c(c3)OCO4)C1=C[C@H](COCc1ccccc1)O[C@@H]2C` as the molecule, how does the inhibition read?
Its inhibition is 0.87% (inactive).

Which inhibition does the source give for `C=CCNC(=S)N/N=C/c1ccc(C)s1` here?
The inhibition was 4.91% (active).

With `Nc1ncnc2c1ncn2[C@@H]1O[C@H](C(=O)N[C@@H](CCc2ccccc2)C(=O)N2CCCN(Cc3cccs3)CC2)[C@@H](O)[C@H]1O` as the molecule, how does the inhibition read?
The inhibition was -0.82% (inactive).

`Cc1cc(C(C)(C)C)cc(S(=O)(=O)Nc2ccc(C(=O)O)cc2)c1C` was tested. Which inhibition did it give?
The inhibition was 1.5% (inactive).

For `CC(=O)C1=C(C)N(Cc2ccccc2)C(=S)NC1c1cccc(Br)c1` (stereo not given), which inhibition is on record?
The inhibition was 0.33% (inactive).
